Assay outcomes (PubChem BioAssay)
AMA1-RON2 inh = inhibitors of Plasmodium falciparum AMA1-RON2 interaction. AlphaScreen AMA1-biotinylated RON2 peptide binding. Potency, µM (titrated, usually from 58.2 µM), inactives show top-dose activity change, negative = inhibition, most hits filed as inhibitors. actives 0.2% (n = 360,000). AID 720542;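 note: 0% = vehicle wells and -100% = peptide control; nearly all actives have a fitted effect of over 45% in size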
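AMA1 (3D7) with his tag at 25 nM final met compounds first, then biotinylated RON2 peptide at 25 nM; detection used donor plus acceptor beads, 10 µg/mL apiece, read by AlphaScreen after 30 min at room temperature.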
Pf growth 48h = inhibits P. falciparum growth in the first generation, 48 h; AID 504832; actives 5.9% (n = 310,000); P. falciparum luciferase growth in erythrocytes, 48 h; Potency, µM (series often up to 28.7 µM), inactives show at the top dose activity change, negative = inhibition, usual class: inhibitors; note: % is set by controls: 0 for no effect and ±100 for the full control effect
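Parasite viability was followed by luminescence of a genomically integrated firefly luciferase. Cultures held 0.1% parasitemia at 2% hematocrit (final), incubated under 5% CO2 at 37 C.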
NS1 inh = influenza NS1 inhibition | Potency, µM (titrated, usually from 46.1 µM), for the others: top-dose activity, positive = more growth | actives 0.4% (n = 270,000) | AID 2326; calls by dose curve; note: actives are rising curves; nearly all actives have a fitted effect of over 50% in size
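A cell-based growth assay was used: compounds that relieve NS1-induced slow growth of budding yeast raise OD600. Assay medium was yeast nitrogen base with ammonium sulphate and -URA supplement, pH 6.0, with 2% galactose.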
SARS PLP yeast = SARS-CoV PLP inhibition in yeast; AID 485353; S. cerevisiae expressing SARS-CoV PLpro, growth rescue; actives 0.19% (n = 330,000); Potency, µM (series often up to 32.9 µM), for inactives: top-dose activity, positive = growth rescue, hits mostly activators; calls by dose curve; note: 0% is about no effect; nearly all actives have a fitted effect of over 55% in size
HCV inhibitor = HCV inhibition; Huh7.5.1 HCVcc-Cre infection, luciferase reporter, 44 h; Potency, µM (doses to about 41.8 µM), for the others: at the highest dose activity change, negative = inhibition, actives largely listed as inhibitors; actives 3.4% (n = 340,000); note: % is set by controls: 0 for no effect and ±100 for the full control effect
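Reporter virus HCVcc-Cre (~0.5 moi) infects cells exposed to compound; seeding density 1,000 cells/well with 4 h settling beforehand. Luminescence, 15 sec read, taken 44 h post-infection following a 15 min RT substrate incubation.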
Pf growth 96h = P. falciparum growth inhibition at 96 hours; Potency, µM (series often up to 28.7 µM), without a hit: top-dose activity change, negative = inhibition, actives largely listed as inhibitors; actives 6.9% (n = 320,000); P. falciparum luciferase reporter growth, 96 h; note: % is set by controls: 0 for no effect and ±100 for the full control effect
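Infected RBCs, 2% Hct / 0.05% parasitemia final; luciferase-reporter P. falciparum; cpd 96 h, 37 C, 5% CO2; luciferase detection reagent; luminescence.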
An asterisk follows results filed as active; i = inactive; ? = inconclusive; . = no result shown; [ ] = remark or other dose. Shown are actives, neighbours in structure and some others; about 12% of the full set was active somewhere. Unless noted, calls come from the whole dose curve; as a rule, active = well fitted curve in the direction sought with a large enough effect; inconclusive = small, poorly fitted or top-dose-only effect, or another doubt; inactive = no such curve, though single readings can be large; an effect the other way counts as inactive or inconclusive. Potency is the fitted concentration of half-maximal effect.

SMILES	AMA1-RON2 inh	Pf growth 48h	NS1 inh	SARS PLP yeast	HCV inhibitor	Pf growth 96h
C[C@@]12CC(=O)NC1N(C(=O)c1cccc(C(F)(F)F)c1)C(c1ccccc1OC(=O)c1cccc(C(F)(F)F)c1)C2 (stereo partly specified)	6.8%	.	25.0%	1.8%	27.1%	9.28µM*
COc1cccc(C(=O)NCC(c2cccnc2)N2CCN(c3ccccc3OC)CC2)c1 (stereo unspecified)	1.2%	11.7µM*	-33.6%	1.8%	?	?
COc1cccc(CN(C(=O)/C=C/c2ccc(Cl)cc2)C2CCS(=O)(=O)C2)c1 (stereo unspecified)	6.0%	?	.	1.5%	-15.8%	i
COc1ccc(-c2nc(CCNC(=O)c3cccs3)cs2)cc1	-9.8%	-26.0%	-42.6%	-24.1%	35.5µM*	?
CC1CCCCN1S(=O)(=O)c1ccc(C(=O)Nc2ccccc2-c2nc3ccccc3s2)cc1 (stereo unspecified)	8.0%	29.6%	-9.1%	11.7%	5.6%	-2.1%
Cc1cccc(CN2C(=O)/C(=C\c3ccc(C(=O)NCCN4CCOCC4)cc3)Sc3ccccc32)c1	-11.9%	?	16.4%	-5.3%	?	?
COc1ccc(C)cc1NC(=O)CSc1nnc(-c2ccccn2)n1Cc1ccco1	10.2%	2.1%	-12.1%	-0.7%	-13.8%	-22.4%
Cc1c(C(=O)NNC(=O)c2ccccc2O)oc2ccccc12	17.5%	.	.	.	.	.
COCCn1c(SC(C)C(=O)Nc2ccc(N3CCOCC3)cc2)nnc1-c1ccncc1 (stereo unspecified)	12.1%	10.4%	.	.	8.7%	72.3%
CCc1nccn1-c1cc(C(C)(C)C)nc2c(-c3ccc(Cl)cc3)cnn12	6.9%	50.3%	10.1%	?	11.0%	13.1µM*
Cc1ccc(C(=O)NCCCN2CCN(CCCNC(=O)c3ccc(C)cc3)CC2)cc1	-6.0%	.	.	.	-30.0%	.
COc1ccc(C2CC(C(F)(F)F)n3nc(C(=O)N(C)Cc4cn(C)nc4C)c(Cl)c3N2)cc1 (stereo unspecified)	1.3%	14.7µM*	-5.9%	-0.3%	-5.4%	0.0%
COc1cccc(CN(C)C(=O)c2ccc3nccnc3c2)c1	-8.7%	.	2.9%	-15.6%	-7.0%	?
NC(=O)CN(N=Nc1cccc([N+](=O)[O-])c1)c1cccc([N+](=O)[O-])c1	-3.2%	19.0%	.	-6.3%	?	-102.7%[5.75 µM]
CN(C)CCNC(=O)C(c1ccccc1)c1ccccc1	-1.7%	?	4.6%	1.2%	9.3%	-11.4%
COc1ccc(CN(C)C(=O)c2cccc(C(=O)N(C)Cc3ccc(OC)cc3)c2)cc1	1.8%	?	-10.8%	-0.8%	11.2µM*	?
CNCCCC12CCC(c3ccccc31)c1ccccc12	-1.8%	11.7µM*	-4.8%	-14.3%	?	?
CC(=NNC(=S)Nc1ccc(C)cc1)c1ccccn1	7.5%	.	.	.	?	.
O=C(N/N=C/c1ccc(N2CCOCC2)cc1)c1ccncc1	7.7%	-21.8%	.	-4.1%	34.2%	-9.5%
O=C(NCCc1csc(-c2ccc(Cl)cc2)n1)c1ccco1	-3.0%	-0.7%	-84.9%	-11.8%	11.2µM*	8.7%
O=C(O)CCc1nc2cc(C(F)(F)F)ccc2n(Cc2ccccc2)c1=O	-2.7%	-11.7%	4.1%	-0.9%	12.3%	-12.7%
O=C(Nc1nc2ccccc2s1)c1ccc(N2CCCCC2)c([N+](=O)[O-])c1	-23.2%	48.3%	18.9%	?	?	?
Clc1ccc(C2Nc3ccccc3-n3cccc32)cc1 (stereo unspecified)	47.1%	-6.3%	-63.5%	-3.3%	?	-30.3%
O=C(Nc1ccccc1-c1nc2ccccc2[nH]1)c1ccc(S(=O)(=O)N2CCCCC2)cc1	4.5%	?	11.4%	-0.5%	-27.2%	2.94µM*
COC(=O)C1=C(c2ccc(F)cc2F)C[C@@H]2CC[C@H]1N2C(=O)NCc1ccc(C(F)(F)F)cc1	2.8%	11.7µM*	.	-14.2%	-27.4%	?
SMILES	AMA1-RON2 inh	Pf growth 48h	NS1 inh	SARS PLP yeast	HCV inhibitor	Pf growth 96h
C=CCOc1cccn2c(N(C)C(=O)c3ccc(OC)cc3)c(CC)nc12	16.7%	.	.	.	.	.
CC1(Cc2cc(Cl)ccc2C(F)(F)F)C(=O)Nc2c(Cl)cccc21 (stereo unspecified)	3.3%	.	.	.	.	.
COc1ccc2c(c1)C1(Nc3ccccc3-c3nc4ccccc4n31)C(=O)N2C (stereo unspecified)	-0.8%	6.57µM*	5.3%	-4.8%	2.8%	14.8%
Cc1ccc(-n2nc3c(Cl)nnc(C)c3c2C)cc1	7.2%	0.415µM*	0.8%	-5.2%	-0.3%	0.329µM*
COC(=O)C1C=CC(OC2OC(COC(C)=O)C(OC(C)=O)C(OC(C)=O)C2OC(C)=O)n2c(=O)n(-c3ccccc3)c(=O)n21 (stereo unspecified)	-9.2%	.	.	.	10µM*	.
CN(C(=O)c1cccc(NC(=O)Cc2ccc(NC(=O)C3CCN(C(=O)C4CCCCC4)CC3)cc2)c1)C1CC1	1.6%	.	.	.	?	.
COc1ccc(-c2nc(CCNS(=O)(=O)c3ccc4c(c3)OCCO4)cs2)cc1	-8.9%	-12.6%	-19.0%	-16.1%	11.2µM*	?
CCS(=O)(=O)c1ccc2oc(Nc3cccc(OC)c3)nc2c1	15.8%	108.6%	.	0.4%	?	32.3%
COc1ccccc1N1CCN(CC(=O)Nc2nc(C)c(C(=O)N(C)C)s2)CC1	34.3%	-26.5%	7.3%	-3.9%	8.9%	14.7µM*
Cc1c(C)n(C)c2ccc(C(=O)NCCCN3CCN(c4ccccc4F)CC3)cc12	-26.9%	10.4µM*	15.1%	-2.6%	?	-20.1%
C=Cn1ccnc1P(=S)(c1nccn1C=C)c1nccn1C=C	-3.6%	?	-10.2%	-1.4%	11.9%	?
CC(C)NC(=O)Cn1cc(C(=O)COc2ccccc2)c2ccccc21	-6.0%	-9.2%	15.1%	0.1%	-22.5%	62.8%
O=C(CCc1ccncc1)N1CCCC(Nc2ccc(F)c(F)c2)C1 (stereo unspecified)	-6.1%	-0.2%	-3.3%	-6.8%	7.0%	13.1µM*
COc1ccc(C(C(=O)NC2CCCCC2)N(C(=O)Cc2c[nH]c3ccccc23)c2ccc(NC(C)=O)cc2)cc1OC (stereo unspecified)	-3.9%	10.4µM*	10.9%	-0.9%	3.1%	9.28µM*
N#Cc1ccc(C(=O)CSc2n[nH]c(=O)n2Cc2ccco2)cc1	-7.2%	?	-8.4%	0.8%	17.3%	26.7%
CCC(=O)Nc1ccc(C(=O)OCc2ccccc2)cc1	4.6%	17.1%	.	-4.4%	-0.5%	8.1%
C/C(=N\NC(=S)Nc1cccc(C)c1)c1cccc(N)c1	61.6%	?	17.5%	9.4%	?	23.8%
